Assay results as given in PubChem BioAssay AID1508600 (Functional Genomics Laboratory (NCATS/FGL), 2020).
Screen size: about 53,000 sequences; about 3,700 (7%) were called active. This is one part of a sample in which actives are shown more often than they occur.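 The calls were made as follows: active = gene knockdowns whose robust z-score for IL-1 alpha signal is at least 2 or at most -2, so actives lie on both sides; inactive = the rest.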

assay: Components of the Cytosolic LPS Sensing Pathway: Gene Identification via Genome-wide siRNA Screen; settings: RAW264.7 macrophages, IL-1a HTRF, actives lie on both sides, screened at 100 nM (by protocol), cells primed 5 h with Pam3CSK4 first;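 also: robust z of the log signal after scaling to non-targeting control siRNA wells of the plate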
In short: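 RAW264.7; siRNA 100 nM final, RNAiMAX, 48h 37 degrees C; Pam3CSK4 5 h; LipidA + TransIT-TKO 24 h; IL-1a HTRF; CellTiter-Glo viability; robust z vs negative-control median.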

z-score, active:
GGACUGGAAAAUAUCAAACTT against Spata5 2.04, GGACCUUUCAUCAACCCAUTT against Olfr676 2.13, GGAAGACACACAGUACAUGTT against Rfx2 2.92, UGGGCCUUGUAGGCUUCAUTT against Rell2 2.3, GAUAUGUGCACAAUUCUGCTT against Vmn1r201 -2.3, GGGUUAGGAUACCUCGACUTT against Arnt2 -2.5, GGACCAGACGAACAGUGAUTT against Surf2 2.28, GGACAUUGCUAACUGCCUUTT against Snx16 2.37, GGUUCACCUGGAUUCUGCATT against Clasrp -2.1, GGAUCAAAAGGUGAAUGCUTT against Vmn1r67 -2.54, GGCUUUUCUAGUUCCUCAATT against Pdzd7 -2.01, GGGAAAAUUUCCUCUGACUTT against Chia1 -2.03, GGCCAGAGACAGUUAUCUUTT against Sptssb 2.43, GCUUGAAUGGAGCGAAUCGTT against Chat 4.86, GGCAAUUCUUAACCUGUCCTT against Tacc1 -2.75, GGAUCUGUGAGAAUCAUAGTT against Rabgap1l -2.24, GGCAGGUUUUUGAACUGGUTT against Olfr725 2.28, GGUGUUGUAAAAUUCCUCATT against Ncoa7 -2.08, GGAUUAUGAUCCAGAAUUCTT against Omd 2.96, GGGAUACUUUCUUCGAGGATT against Soga3 -2.36, UCCAUACUACUCAUCAAAUTT against Olfr68 3.78, GCCACAUCAGAUGAAGUCCTT against Ppm1e -2.26, GGUGCACACCAAUGUUCUGTT against Efemp2 2.03, GGCAGAGAAAUGGGCAAUGTT against Hcar1 2.12, GGCACGUGAUAAAGGGUUCTT against Pcdha7 2.56

z-score, inactive:
GGCUCUGGGUGGUAUUCAUTT against Slc5a2 -0.637, GUAUCAUGACAGCUGUUUUTT against Olfr519 -0.254, CCUCUCCAACAACCAACUATT against Lrrc47 -0.27, GGAACCAAGCCAUGAUUUUTT against Mrgprb2 0.646, GGAUCAUUGUUCUCUCAAGTT against Psmg2 0.186, GGAACUUUAUGUGGAAAGATT against Vmn1r235 -0.449, GCAACUGUUCUACGUCUGATT against Tmprss2 1.63, GGUAUUUAUGAAGCACACATT against Clcn3 0.451, GCUGAGGCAAUUUCAACUUTT against Ctla4 0.169, GCAAGGAGUUUAUGUGAGUTT against Olfr170 0.297, CGUAUGGAGUCCAUUACUATT against Frmd4b 0.341, CCAUUUAUUUGGACUUGUATT against Lig4 0.303, CGAUAUCUUACUUCUUUUGTT against E030011O05Rik 0.952, GGAGGAACUCCUAAAGAAGTT against Galntl5 -0.511, GGUGAUAAAGCUAUGUAUUTT against Ccn2 0.147, GCCAGGAAACGACAAUAAATT against Slc5a11 0.731, CCACCAUUUAUAUUUGGUUTT against Slc35g1 -0.298, GCAGUGAUCAGGUAAUGAATT against Igf2 0.431, GGCAACCAGAUAUUUGUUATT against Myef2 0.549, GCCACUAGUGAAGACAUCCTT against Adamtsl1 -0.149, GGAUCGAUCUGACAUCAAATT against Epyc -0.31, GGUGAUGACGAAGGAAUCCTT against Zfpm2 -1.51, GCCGAGGCUGUUGUGUUGATT against Gpaa1 -1.04, GGGUAUUUCCACUUCAUAGTT against Acsm2 1.59, GGAAAGAAAUGAAUCAGUATT against Rnf216 0.882, GGAUAACCUAAUGUAGAUATT against Nphs2 -0.0675, CCCAGAAUUAAACAUAGCUTT against Rrh 0.0181, GGGCUAUUGCAUCUUUUAATT against Olfr711 -0.0884, GUUUUGUUUCAGAGCAGAATT against Olfr900 -0.134, GGAAGUAAAGCUCUACAAGTT against Vps28 0.236, GGCAAAAUCGUGAAAAUUCTT against Vwf -0.144, GGUAUUGGGCCAUUGGUUGTT against Mapkapk3 0.705, GCCUCAUCAAUCCACUGCATT against Mtss2 -0.956, GGUCUACGACCGAUGUUCUTT against 9530003J23Rik 0.729, GGAUGUGCCUCGGUUGGAUTT against Gulo 0.663, GCCACUGUACCUUAUUGGUTT against Msrb1 0.331, GGAACAGUCGUGGUAAAGUTT against Gnl2 -0.767, GGAAGAGGAGAGGAAGAAGTT against Dync1i1 1.91, GCUCAAUGUGACAGUGGUGTT against Elane 0.38, CCGUCAGUGAAUUCUUGAATT against Birc5 0.342, GCACUGCUAUUUACAAAAATT against Tex16 -1.73, CCAAGAGAUGCUAGCUAAUTT against Platr28 -0.495, GGAGAGUUACGACGUAUUCTT against Ckb 0.23, GCAUCACGUAUGUGAUUUGTT against Dmrtc1a -0.569, GCGCGUCAUAAAAAGCAUATT against Lhx6 1.17, GCUAAUAGCCUGCCUAAGGTT against Plekhj1 1.35, GGAGGAGUCCCAUAACUCATT against Cby2 1.05, GCCUGUUCGGUGUUCAACUTT against Etv3 0.808, GGGAACCAGCCAGUUCAAGTT against Ap1g2 1.39, GGAAGUUCCACGUUAUUGUTT against Eif2b2 -1.3, GGGCAACUAUCUUCAAAAATT against Nxnl2 0.328, GGAACAAAGAAGUCAAAGATT against Olfr16 -0.765, CGAGGAUUUCUAUCCUGACTT against Ascc1 -0.764, GGAGACAGAUGAAUGAACCTT against Tifab 0.0548, GGAGCAAGUGAUGAUGACCTT against Pkp1 -0.263, CCUUAAGACCGGAUUUUUUTT against Cyp4f14 0.64, GCAACGACUCUAAUGACUUTT against Slc38a1 -0.515, GGAGAAUGCUAAGGUUACUTT against Pcdhga9 0.269, GGACUUGACCCUGUCUUUGTT against Ostm1 0.871, GGCAUGUCUUAAUUUCAUUTT against Shisa2 0.333, GGAUUGGGUUACAUACAGATT against Scgb2b2 -0.0731, CGGAAGCCUCCACAAAUAATT against Apba1 0.0959, GGAUUCCUGUACAUAUAUUTT against Ube4b -0.501, GGAGAGCUCCUAUAAUCCUTT against Plau 0.267, GGAAAGUUCCCAUGUUCUCTT against Mgat4f 1.33, CCCUCAUUCUCUAGCGUGATT against H2-K1 -1.07, GGCAUAGCUCAGUGAUAGCTT against Tmem19 0.117, CCUCCAAGACUUAAAAGUATT against Csde1 0.776, CCUCAUAAAUUCACUCUCCTT against Bpifa2 0.984, UCACUUGUACCAAAAAUGATT against Adcy1 -1.43, GCACCAUUCUAGGAGUCAUTT against Lonp2 -0.504, GGUGACUAGAAAAAUGGAUTT against Cd1d1 0.528, CCAUGUAUGCCUCAACAUATT against Ltf 0.517, GCCUUAACUAUAGUCCAGATT against Scn7a -0.928, GGAAAAAGCCAAUUAUGUCTT against Fbxl2 -0.954, GGCCAAAUGGAAUAAGAAGTT against Wdr59 0.774, CCUUGUAUGGAGAUAUUCCTT against Aph1b -0.573, GGCAGAAGUGGAAAAACAATT against Tmco1 -0.417, GCAAUGGUGGUUCUAAUAUTT against Cmya5 -0.00244, GGAGAGACGUAAGAGGCGATT against Zrsr2 0.0858, CGACAAUCGACAAUCGUGCTT against Acta1 -0.817, GGUUCACUCUGAAGACACCTT against Pkig 0.0516, GCCUGAUAUCAACAUAGGATT against Pth2r 0.802
